# Shown are actives, neighbours in structure and some others; about 19% of the full set was active somewhere.
# DT40 TDP1 no CPT: qHTS for Inhibitors of human tyrosyl-DNA phosphodiesterase 1 (TDP1): qHTS in cells in absence of CPT; DT40 Tdp1-/- hTDP1 cells, no CPT, ATP luminescence, 48 h; Potency, µM (highest dose often 46.2 µM), usual class: inhibitors; AID 686978, 2013; hit rate 15% among 420,000; further: nearly all actives have a fitted effect of over 55% in size
#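 DT40 Tdp1-/-;hTDP1 cells, no CPT (DMSO vehicle only), 400 cells/well; compounds pin-transferred; ≥48 hr, 37 °C; CellTiter-Glo 30 min RT dark, luminescence read.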
# HT1080 IDH1KD tx: qHTS for induction of synthetic lethality in tumor cells producing 2HG: qHTS for the HT-1080-IDH1KD cell line; HT-1080 IDH1 knockdown viability, ATP luminescence, 48 h; Potency, µM (highest dose often 46.1 µM), actives largely listed as cytotoxic; hit rate 2% among 360,000; AID 686971, 2013
#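 Knockdown cells (IDH1KD HT-1080) received compounds 2 h after plating at 750 cells/well and were kept 48 h at 37 °C in 5% FBS RPMI. A CellTiter-Glo luminescence read gave % activity for curve fitting.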
# HT1080NT lethal: qHTS for induction of synthetic lethality in tumor cells producing 2HG: qHTS for the HT-1080-NT fibrosarcoma cell line; HT-1080-NT fibrosarcoma viability, CellTiter-Glo ATP luminescence, 48 h; Potency, µM (top dose mostly 46.1 µM), actives largely listed as cytotoxic; hit rate 1.6% among 360,000; AID 686970, 2013;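 further: NT is the 2HG producing partner of a matched IDH1 knockdown line; nearly all actives have a fitted effect of over 55% in size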
#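 Compounds were tested in concentration-response format on HT-1080-NT cells for 48 hours at 37 degrees C. Cell viability came from CellTiter-Glo luminescence; curves were classified by r2, response magnitude and activity.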
# DT40 TDP1 CPT: qHTS for Inhibitors of human tyrosyl-DNA phosphodiesterase 1 (TDP1): qHTS in cells in presence of CPT | chicken DT40 Tdp1-/-;hTDP1 cells + 20 nM CPT, ATP luminescence, 48 h | Potency, µM (highest dose often 46.2 µM), most hits filed as inhibitors | hit rate 12% among 420,000 | AID 686979, 2013; further: nearly all actives have a fitted effect of over 55% in size
#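 Chicken DT40 Tdp1-/- cells stably complemented with human TDP1 were seeded at 400 cells/well in medium containing 20 nM camptothecin, exposed to pin-transferred compounds, and grown at 37 °C for at least 48 hr. Viability was read as ATP luminescence.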
# KB-3-1 cytotox: qHTS assay for MDR1-selective chemotherapeutics: Primary screen using the parental adenocarcinoma cell KB-3-1 | Potency, µM (doses to about 46.1 µM), most hits filed as cytotoxic | KB-3-1 viability, CellTiter-Glo ATP luminescence, 72 h | hit rate 1.4% among 400,000; further: nearly all actives have a fitted effect of over 60% in size
#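 Using CellTiter-Glo luminescence, growth of non-resistant KB-3-1 adenocarcinoma cells is assessed 72 h after pin-tool compound addition at 37 °C. Normalized responses across the concentration series yield fitted curves.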
# KB-V1 MDR tox: qHTS assay for MDR1-selective chemotherapeutics: Primary screen using the drug-selected MDR subline cells KB-V1; KB-V1 MDR cells viability, CellTiter-Glo, 72 h; Potency, µM (highest dose often 46.1 µM), usual class: cytotoxic; hit rate 3.4% among 400,000; AID 1347076, 2019; further: nearly all actives have a fitted effect of over 60% in size
#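 KB-V1 cells (P-gp-expressing MDR subline of KB-3-1) in phenol-red-free DMEM with 10% FBS were exposed to library compounds over a concentration series for 72 h at 37 degrees C. Viability read by CellTiter-Glo luminescence; concentration-effect curves fitted after normalization.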
# Numbers stand for hits; . = inactive; ? = inconclusive; / = no result given; ! = not active in a repeat; [ ] = remark or other dose. The call rests on the fitted dose curve; in most records, active means well fitted curve in the direction sought with a large enough effect; inconclusive means small, poorly fitted or top-dose-only effect, or another doubt; inactive means no such curve, though single readings can be large; an effect the other way counts as inactive or inconclusive.
SMILES,DT40 TDP1 no CPT,HT1080 IDH1KD tx,HT1080NT lethal,DT40 TDP1 CPT,KB-3-1 cytotox,KB-V1 MDR tox
CCCCC[C@@H](/C=C/C=C\CCCCCCCC(=O)O)OO,.[0.628 µM],/,/,.[0.628 µM],/,/
Cc1cc(=O)oc2c1c(C)nn2-c1nn[nH]n1,?,.,.,20.6µM,.,.
CN1CN(c2cccc([N+](=O)[O-])c2)CN=C1N[N+](=O)[O-],.,.,.,.,.,.
N[C@H](CCCCCP(=O)(O)O)C(=O)O,.,/,/,.,/,/
CCN(CC)CCNC(=O)c1c(O)c2ccccc2n(Cc2ccccc2)c1=O,16µM,?,?,18µM,.,.
O=C1NC(=S)N(c2ccc(F)cc2)C(=O)/C1=C/c1ccccc1O,.,.,.,?,.,.
O=C(c1cnccn1)N1CCC2(CC1)CN(Cc1ccncc1)C2,.,/,/,.,/,/
C[C@@H]1C[C@@H](O)[C@@]2(O)[C@]13CC(=O)OC[C@]2(C)[C@@](C)(O)C(=O)C3,.[9.04 µM],/,/,.[9.04 µM],/,/
Cc1ccc(-n2nc3ccc(NC(=O)COc4ccccc4C)cc3n2)cc1,?,/,/,?,.,?
Fc1ccc(CNCCc2c[nH]c3ccccc23)cc1,4.6µM,?,?,?,.,.
CCOP(=O)(OCC)C(Nc1cc(Cl)cc(Cl)c1)c1cccc(O)c1 (stereo unspecified),?,.,.,?,.,.
COc1cccc(CNCCc2c[nH]c3ccccc23)c1,?,.,.,?,.,.
Cc1cccc(NP(=O)(Oc2ccccc2F)Oc2ccccc2F)c1,?,?,.,?,?,18µM
CNc1ccccc1C(=O)O,.,/,/,.,/,/
CCCCn1c(O)c(C(CC)=NC(C)c2ccccc2)c(=O)[nH]c1=O (stereo unspecified),26µM,?,?,?,.,.
COc1ccc(C=C2C(=O)NC(=S)NC2=O)cc1OC,.,.,.,.,.,.
CCCc1nc2ccc(Br)cc2c(=O)n1-c1ccc([N+](=O)[O-])c(C(F)(F)F)c1,?,?,?,?,?,16µM
CN1CCC(O)(c2ccccc2)C2CCCC21 (stereo unspecified),.,.,.,.,.,.
COc1ccc(CN2CCc3nc(N4CCN(c5ccc(F)cc5)CC4)ncc3C2)c(OC)c1OC,4.6µM,/,/,5.8µM,.,?
O=C(NCCSc1c(-c2ccc(F)cc2)[nH]c2ccccc12)c1ccc(S(=O)(=O)N2CCOCC2)cc1,4.1µM,/,/,5.2µM,/,/
COc1cc([C@@H]2c3cc4c(cc3[C@H](O)[C@H]3COC(=O)[C@H]23)OCO4)cc(OC)c1OC,0.146µM!,0.0065µM,?,0.146µM,0.103µM!,0.259µM
c1ccc2c(c1)Nc1ccccc1S2,34µM!,.,.,5.3µM!,.,.
O=c1[nH]c(=O)n(Cc2ccco2)c(O)c1/C=N/N1CCCCC1,.,.,.,.,.,.
COc1ccc(-c2nnc(Nc3nc4c(OC)cccc4s3)o2)c(OC)c1,4.1µM,3.2µM,4µM,4.6µM,?,?
Cc1ccc(C(=O)Nc2nc3ccccc3[nH]2)cc1,18µM,?,?,?,?,?
SMILES,DT40 TDP1 no CPT,HT1080 IDH1KD tx,HT1080NT lethal,DT40 TDP1 CPT,KB-3-1 cytotox,KB-V1 MDR tox
O=C(N/N=C/c1cccnc1)c1ccc(NC(=O)C(c2ccccc2)c2ccccc2)cc1,12µM,.,.,7.3µM,?,.
CCCCn1c(/N=C/c2c[nH]c3ccccc23)nc2ccccc21,21µM,?,?,?,.,.
C[C@@H]1CC[C@H]2[C@@H](C)C(=O)O[C@@H]3O[C@@]4(C)CC[C@@H]1[C@]32OO4,4.1µM,.,.,0.65µM,.,?
O=C(CN1C(=O)COc2ccccc21)N1CCC2(CC1)OCCO2,.,.,.,.,.,.
Oc1ccc(Cl)cc1Cc1ccccc1,21.7µM,.,.,30.6µM,.,.
N#CC(=C(O)c1ccc(S(=O)(=O)N(CCCl)CCCl)cc1)c1nc2ccccc2[nH]1,.,.,.,.,.,?
COC1=CC=C2[C@H]3Cc4ccc(OC)c5c4[C@@]2(CCN3C)[C@H]1O5,.,.,.,.,?,.
COc1ccc(S(=O)(=O)N2Cc3ccccc3-n3nncc3C2)cc1,15µM,.,.,16µM,.,.
NC[C@H](CC(=O)O)c1ccc(Cl)cc1,.,/,/,?,/,/
CCc1ccc(N2C(=O)NC(=O)/C(=C/c3cccn3CCOc3ccc(C)cc3)C2=O)cc1,?,.,.,26µM,.,.
CCN(CC)C(=O)c1ccc(NC(=O)c2cccc(F)c2)cc1,.,.,.,?,.,20.6µM
C[C@]12CCC3C(CC[C@H]4CC(O)CC[C@]34C)C1CC/C2=N/NC(=O)c1ccncc1 (stereo partly specified),23µM,.,.,26µM,.,.
CCOC(=O)C(O)(c1ccc(NC(=S)NC(=O)c2ccc(Cl)cc2Cl)cc1)C(F)(F)F (stereo unspecified),25.9µM,.,.,?,.,?
OC(Cc1ccccc1)(c1ccccc1)C1CN2CCC1CC2 (stereo unspecified),16µM,?,?,15µM,.,.
Cc1ccc(N2CCN(C(=O)c3cn(CC4CCCCC4)nn3)C(C)C2)cc1 (stereo unspecified),?,?,?,18µM,.,?
CCc1ccc([C@H]2[C@@H]3C(=O)C[C@@H]4C(=O)N(Cc5ccccc5)C(=O)[C@@H]4[C@@H]3CN2S(=O)(=O)c2ccc(C)cc2)cc1,?,.,.,?,.,.
O=C(c1cccc2ccccc12)C1CCCN(C2CCC2)C1 (stereo unspecified),?,.,.,.,.,.
COc1ccccc1C=C1C(=O)NC(=S)NC1=O,.,.,.,.,.,.
OC(c1ccc(F)cc1)(c1ccc(F)cc1)[C@@H]1CCCN1,16µM,.,.,?,.,.
O=C(Nc1ccc(Cl)cc1C(=O)c1ccccc1Cl)c1ccco1,.,.,.,.,.,.
